Source: PubChem BioAssay
IDE inh: human IDE inhibitors in live cells, primary screen, fluorescence polarization, HEK cells, FAbetaB substrate; Insulin-degrading enzyme (Homo sapiens), P14735; FAbetaB cleavage; inhibition, % at 5.59 µM; 320,000 compounds, 0.41% hits; AID 434962, 2010;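 active means percent inhibition above the average of all tested compounds plus 3 SD, set per screening campaign, cut at about 16% in these data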;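 further: IDE supplied by intact live HEK cells; FP after avidin binding of uncleaved biotin substrate so inhibition keeps polarization high; 0% = DMSO wells and 100% = 60 µM reference IDE inhibitor Ii1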
CRFR2-BP antag: antagonists of CRF-BP/CRF-R2 complex, primary screen, cell-based, HEK293, calcium dye fluorescence, uHTS | CRF-induced calcium fluorescence | inhibition, % at 11.8 µM | 350,000 compounds, 0.59% hits | AID 588475, 2011;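 active means inhibition of the ligand-induced calcium signal above about 50% at the single tested concentration, limit read from the data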
Myeloid diff 2: induction of myeloid progenitor differentiation, primary screen, cell-based, flow cytometry, MLPCN library. ER-HoxA9 myeloid progenitors, lysozyme-GFP differentiation. calls only at 10 µM. 360,000 compounds, 1% hits;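 active means normalized GFP-positive differentiation at or above the plate's own cutoff, the solvent-only control mean plus 3 SD; inconclusive means no clear call, values can overlap the other calls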;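 further: cells exposed to compound for four days before flow analysis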
IDE cell activ: human IDE activators in live cells, primary screen, fluorescence polarization, HEK cells, FAbeta-B substrate; Insulin-degrading enzyme (Homo sapiens), P14735; FAbeta-B cleavage; 0% vehicle, 100% cell-free pure enzyme wells; activation, % at 5.96 µM; 340,000 compounds, 0.073% hits; AID 493087, 2011;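 active means activation above the mean of all tested compounds plus 3 SD, set per screening campaign, cut at about 17% in these data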
TPT1 inh: Candida albicans TPT1 enzyme inhibitors, primary screen, biochemical, fluorescence polarization; tRNA 2'-phosphotransferase TPT1 (Candida albicans SC5314); recombinant caTPT1, FP RNA substrate dephosphorylation; inhibition, % at 5 µM; 300,000 compounds, 0.81% hits;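 active means inhibition above the mean of all tested compounds plus 3 SD, set per screening campaign, cut at about 24% in these data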;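 further: plate controls were DMSO alone for no effect and ferristatin control at 100 nM for full effect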
CRFBP-R2 agonist: agonists of CRF-BP/CRF-R2 complex, primary screen, cell-based, HEK293, calcium dye fluorescence, uHTS. CRF-binding protein / CRF receptor 2 complex (human). calcium dye fluorescence (FLIPR); percent of saturating CRF peptide response. activation, % at 13.2 µM. 350,000 compounds, 0.46% hits;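 active means activation of at least 50%, plus an integration ratio under a set limit after plate pattern correction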;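 further: plate controls were neutral control wells without compound for no effect and CRF at EC100 for full effect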
TPT1 inh confirm: Candida albicans TPT1 inhibitors, confirmation, biochemical, fluorescence polarization, triplicate | recombinant caTPT1, RNase T1 coupled | 2,400 compounds, 74% hits | AID 2149, 2009 | shares compounds with TPT1 inh | inhibition, % at 5 µM;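 active means inhibition above the primary screen limit, the mean inhibition of all tested compounds plus 3 SD, cut at about 25% in these data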
RNase T1 inh: RNase T1 inhibitors, counter-screen for TPT1 inhibitor project, biochemical, fluorescence polarization; shares compounds with TPT1 inh; 2,400 compounds, 83% hits; RNase T1 cleavage, 1536-well; inhibition, % at 5 µM;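 active means inhibition above the solvent-only control well mean plus 3 SD, limit set per screening run, cut at about 23% in these data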;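 further: plate controls were DMSO wells with enzyme for no effect and wells without RNase T1 for full effect; inhibitors block cleavage so intact labeled substrate keeps polarization high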
Target sequence (P00651 whole entry, looked up): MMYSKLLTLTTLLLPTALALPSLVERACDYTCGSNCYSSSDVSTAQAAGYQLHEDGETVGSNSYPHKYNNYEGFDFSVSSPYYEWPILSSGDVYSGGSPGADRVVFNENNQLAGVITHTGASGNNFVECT
* = called active by the depositor. Hits are enriched below; roughly 2.6% of the tested compounds scored in any of these assays.

For N#CC1=C(N)SC(N)=C(C#N)C1c1c(Cl)cccc1Cl the results were IDE inh 1, CRFR2-BP antag 9, Myeloid diff 2 inactive, IDE cell activ -5, TPT1 inh 47*, CRFBP-R2 agonist 16, TPT1 inh confirm 22 and RNase T1 inh 28*.
Screening Cc1ccc(C2C(C#N)=C(N)SC(N)=C2C#N)o1 returned IDE inh 14, TPT1 inh 66*, TPT1 inh confirm 34* and RNase T1 inh 46*.
`COc1cc(/C=C(\C#N)c2nc3ccccc3s2)ccc1OCC(=O)Nc1ccccc1` gave IDE inh 28*, CRFR2-BP antag -33, Myeloid diff 2 active, IDE cell activ 1, TPT1 inh 60*, CRFBP-R2 agonist 10, TPT1 inh confirm 32* and RNase T1 inh 44*.
`CN(C)c1ccc(/C=C/c2nc3ccccc3c(=O)n2CCO)cc1` gave IDE inh 5, CRFR2-BP antag -24, Myeloid diff 2 inactive, IDE cell activ -8, TPT1 inh 80*, CRFBP-R2 agonist 8, TPT1 inh confirm 84* and RNase T1 inh 95*.
For Cc1cnc(NC(=O)Cc2cccs2)s1 the results were IDE inh -3, CRFR2-BP antag -20, Myeloid diff 2 inactive, IDE cell activ 5, TPT1 inh 3 and CRFBP-R2 agonist 2.
`O=C(N/N=C/c1ccc(-c2cccc(C(F)(F)F)c2)o1)c1ccccc1Br` gave IDE inh -1, CRFR2-BP antag -34, Myeloid diff 2 inactive, IDE cell activ -1, TPT1 inh 39*, CRFBP-R2 agonist 20, TPT1 inh confirm 38* and RNase T1 inh 49*.
N#Cc1c(C(F)(F)F)cc(-c2ccccc2)nc1SCc1nc(N)nc(N2CCOCC2)n1 was read as IDE inh 10, CRFR2-BP antag -82, Myeloid diff 2 active, IDE cell activ 2, TPT1 inh 46*, CRFBP-R2 agonist 69*, TPT1 inh confirm 56* and RNase T1 inh 60*.
For N#Cc1ccc(S(=O)(=O)N2CCC(C(=O)Nc3cccc(C(=O)NC4CC4)c3)CC2)cc1 the results were IDE inh 5, CRFR2-BP antag 7, Myeloid diff 2 inactive, IDE cell activ 0 and CRFBP-R2 agonist -1.
For Cn1cccc1/C=C1/SC(=S)N(CC(=O)O)C1=O the results were IDE inh 4, CRFR2-BP antag 11, Myeloid diff 2 inactive, IDE cell activ -2, TPT1 inh 89*, CRFBP-R2 agonist 5, TPT1 inh confirm 110* and RNase T1 inh 120*.
Screening CC(C)N1CCc2c(sc(NC(=O)c3ccc4ccccc4c3)c2C(N)=O)C1 returned IDE inh 11, CRFR2-BP antag -115, Myeloid diff 2 inconclusive, IDE cell activ -14, TPT1 inh 96*, CRFBP-R2 agonist 124*, TPT1 inh confirm 90* and RNase T1 inh 96*.
O=C(O)C1CCCN1S(=O)(=O)c1ccc(Cl)cc1 (stereo not given) was read as IDE inh 1, CRFR2-BP antag -5, Myeloid diff 2 inactive, IDE cell activ 0, TPT1 inh -4 and CRFBP-R2 agonist 1.
Screening N#Cc1c(-c2ccccc2)nc(SCC(=O)N(c2ccccc2)c2ccccc2)[nH]c1=O returned IDE inh -5, CRFR2-BP antag 13, Myeloid diff 2 inactive, IDE cell activ -3, TPT1 inh 34*, CRFBP-R2 agonist -2, TPT1 inh confirm 11 and RNase T1 inh 18.
For Cc1ccc(N2CCN(C(=O)C(=O)c3ccc4c(c3)OCO4)CC2)cc1 the results were Myeloid diff 2 inactive.
COc1ccc(CCN2C(=O)COc3ccccc3C2C(=O)NC(C)(C)C)cc1OC (stereo not given) was read as Myeloid diff 2 inactive.
For O=C(Nc1ccc(Cl)cc1)c1csc(Cc2ccccc2)n1 the results were IDE inh -1, CRFR2-BP antag -6, Myeloid diff 2 inactive, IDE cell activ 5, TPT1 inh -2 and CRFBP-R2 agonist -1.
Screening CC(/C=C/c1ccc(N(C)C)cc1)=N\N=C(/N)SC1CC(=O)N(c2ccc(C(=O)O)cc2)C1=O (stereo not given) returned IDE inh 9, CRFR2-BP antag -4, Myeloid diff 2 active, IDE cell activ 2, TPT1 inh 26*, CRFBP-R2 agonist 4, TPT1 inh confirm 28* and RNase T1 inh 43*.
`O=C(COc1ccc(C(=O)c2ccccc2)cc1)Nc1cccnc1` gave IDE inh -9, CRFR2-BP antag 17, Myeloid diff 2 inactive, IDE cell activ 4, TPT1 inh 0 and CRFBP-R2 agonist 2.
`COc1cc2[nH]c3c(Cl)ncnc3c2cc1OC` gave IDE inh 0, CRFR2-BP antag -6, Myeloid diff 2 inactive, IDE cell activ -1, TPT1 inh 1 and CRFBP-R2 agonist 0.
Screening O=C(C1CCN(S(=O)(=O)c2cccnc2)CC1)N1CCCCC1 returned IDE inh 3, CRFR2-BP antag -7, Myeloid diff 2 inactive, IDE cell activ 4, TPT1 inh -3 and CRFBP-R2 agonist -1.
Cc1ccc([C@H]2C(C(=O)O)=CC[C@@H](c3cccc(C)c3)N2S(=O)(=O)c2ccc(C)cc2)cc1 was read as IDE inh -1, CRFR2-BP antag 12, Myeloid diff 2 inactive, IDE cell activ 3 and CRFBP-R2 agonist -1.
C[C@]12C=CC(=O)C=C1CC[C@@H]1C2=CC[C@]2(C)[C@@H](C(=O)CN3CCN(c4cc(N5CCCC5)nc(N5CCCC5)n4)CC3)CC[C@@H]12 was read as IDE inh -1, CRFR2-BP antag -15, Myeloid diff 2 inactive, IDE cell activ 0, TPT1 inh 31*, CRFBP-R2 agonist 5, TPT1 inh confirm 29* and RNase T1 inh 41*.
Screening CN(CC(=O)Nc1ccccc1Cl)CC(=O)c1c(N)n(Cc2ccccc2)c(=O)n(C)c1=O returned IDE inh -3, CRFR2-BP antag 16, Myeloid diff 2 inactive, IDE cell activ 4 and CRFBP-R2 agonist 0.
